# Results from PubChem BioAssay AID1490 (National Center for Advancing Translational Sciences (NCATS), 2009).
# The whole screen tested about 310,000 compounds, of which about 11,000 (3.5%) were called active. Inconclusive results (about 4%) are left out. The entries come from a sample that favours actives as a whole. Unmarked numbers belong to inactive results. Calls follow the shape of the dose curve; as a rule, active = well fitted inhibition curve with a large enough effect; inconclusive = small, poorly fitted or top-dose-only effect, or another doubt; inactive = no such curve, though single readings can be large or run the other way.
# Molecular target: 4'-phosphopantetheinyl transferase ffp (Bacillus subtilis) (UniProt Q9F4F7)
# Test: qHTS Assay for Inhibitors of Bacillus subtilis Sfp phosphopantetheinyl transferase (PPTase);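 also: the enzyme is Sfp with the accession as filed and its product quenches rhodamine fluorescence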;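 as to largest response in the series, negative = inhibition: 0% = enzyme reaction without inhibitor and -100% = no enzyme wells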
# Settings: Biochemical Sfp PPTase activity
# Outline: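 After 15 min at room temperature with compound, 15 nM Sfp received 5 uM rhodamine-CoA plus 12.5 uM BHQ-2-ybbR (50 mM Hepes pH 7.6, 10 mM MgCl2). Rate came from the fluorescence difference over 30 min, ex 525/em 598 nm.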
# Potency is read from the fitted curve at half-maximal effect.
Compound,"largest response in the series, negative = inhibition",Potency
Cc1onc(C(=O)NN)c1C(=O)N1CCN(C(c2ccccc2)c2ccccc2)CC1,1.91%,
CCN1CCN(c2sc(S(C)(=O)=O)nc2S(=O)(=O)c2ccc(Cl)cc2)CC1,14.2%,
COCCOC(=O)c1sc(=S)n(CCOC)c1N,,25.1 µM (active)
COCCN1CCn2c(nc3cc(NS(C)(=O)=O)ccc32)C1,11.6%,
CCN1CCN(C(c2cccnc2)c2cc(Cl)c3cccnc3c2O)CC1 (stereo not given),,39.8 µM (active)
Cc1ccc(S(=O)(=O)NCC(=O)N2CCOCCOCCOCCOCC2)cc1,7.3%,
CCc1nccn1CCC(=O)N1CCCC(N2CCN(c3ccccc3F)CC2)C1 (stereo not given),1.37%,
CCc1ccc2c(c1)C1(NN=C(c3ccccc3)S1)C(=O)N2 (stereo not given),,8.91 µM (active)
O=C1CC(Sc2ncn[nH]2)C(=O)N1c1ccccc1 (stereo not given),,56.2 µM (active)
CC(C)c1cc(C(=O)N/N=C/C(Br)=C/c2ccccc2)n[nH]1,3.6%,
COc1ccccc1-n1c(=S)[nH]c2c(sc(=S)n2-c2ccc(C)cc2C)c1=O,,50.1 µM (active)
CCC1=Nc2cc(C(=O)NCCN3CCCC3)ccc2Sc2ccc(C)cc21,-8.33%,
Cc1ccc(-c2c3c(=O)n(C)c(=O)n(C)c3cn2-n2cnnc2)cc1,12.6%,
Cc1cc(OCc2ccc(C(=O)Nc3ccc(C(=O)O)cc3)o2)ccc1Cl,0.726%,
CC1CC(=O)N(CC(=O)Nc2cccc(Cl)c2)c2ccccc2S1(=O)=O (stereo not given),12.1%,
CCOC(=O)c1c(C)[nH]c(=S)c(C#N)c1-c1ccccc1,,79.4 µM (active)
COc1ccc(N2CCN(S(=O)(=O)CCNC(=O)C34CC5CC(CC(C5)C3)C4)CC2)cc1,2.52%,
Clc1cccc(CN2COc3c(cc(Cl)c4cccnc34)C2)c1,-2.55%,
COc1cccc(OCc2nnc3n2N=C(c2ccccc2)C(CC(=O)O)S3)c1 (stereo not given),13.2%,
COc1cccc2cc(-c3cc(=O)oc4cc(C)c(O)cc34)oc12,-19.1%,
CCCCCCn1c(SCC(=O)c2ccccc2)nc2c1c(=O)[nH]c(=O)n2C,-15.2%,
O=C(N/N=C/c1cccc(OC(=O)c2ccc([N+](=O)[O-])cc2)c1)c1cccnc1,10%,
COC(=O)c1c(C)[nH]c(C)c1-c1ccc([N+](=O)[O-])cc1,9.93%,
Clc1ccc(N/N=C/c2cccs2)nn1,-26.9%,

Compound,"largest response in the series, negative = inhibition",Potency
CC(=O)c1sc(NC(=O)C2=NN(c3ccccc3)C(=O)CC2)nc1C,,79.4 µM (active)
CC1(C)CC(CC(=O)O)C(=O)O1 (stereo not given),-8.59%,
Cc1ccc(NC(=S)NC(=O)/C=C/c2ccc(Cl)cc2)cc1,-9.72%,
CCc1ccc(N(C(=O)c2csnn2)C(C(=O)NC2CCCCC2)c2cccnc2)cc1 (stereo not given),-9.84%,
Cc1ccc(C2CC(=O)NC(SCC(=O)OCc3ccccc3)=C2C#N)o1 (stereo not given),-27.5%,
Nc1ccc(Nc2ccccc2)cc1,,56.2 µM (active)
O=C(CN1CCN(c2cccc(Cl)c2)CC1)Nc1ccc(S(=O)(=O)N2CCOCC2)cc1,13%,
O=C(NC1CCCCC1)c1cc(C2CC2)on1,2.59%,
COc1cc(NC(=O)c2ccccc2)c(OC)cc1NC(=O)Cc1ccccc1,-10.9%,
CC(C)=CCc1c(O)c(CC=C(C)C)c2occ(-c3ccc(O)cc3)c(=O)c2c1O,-6.29%,
COCCCNCCOCCOc1ccc(Cl)cc1Br,1.66%,
CCOc1ccc2nc(C(=O)N3CCCC(C)C3)sc2c1 (stereo not given),,25.1 µM (active)
O=C(O)CN1c2cccc3cccc(c23)S1(=O)=O,-16.8%,
COC(=O)c1cc(C)sc1NC(=O)CC1Nc2ccccc2NC1=O (stereo not given),,79.4 µM (active)
CCCc1nnc(NC(=O)CN2C(=O)c3ccccc3S2(=O)=O)s1,,22.4 µM (active)
S=C(NCc1ccco1)NCc1ccccc1Cl,8.59%,
COc1ccc(C(=O)NCc2nnc(SCC(=O)NC3=NCCS3)n2C)cc1,-3.34%,
C=CCn1c(=S)[nH]c2scc(-c3ccco3)c2c1=O,,20 µM (active)
COc1cc(OC)c(C(=O)N2CCCC2)cc1OC,10.6%,
c1ccc2nc(C3=NCCN3)cnc2c1,2.82%,
COc1ccc(Nc2nc(-c3cccnc3)nc3ccccc23)cn1,5.49%,
COc1ccccc1N1CCN(C(=O)c2ccc(NC3=NC4CS(=O)(=O)CC4S3)cc2)CC1 (stereo not given),11.2%,
CC(=O)Nc1ccc(S(=O)(=O)N2N=NC3C2C2CC4C3(CN(C(=O)OC(C)(C)C)S4(=O)=O)O2)cc1 (stereo not given),11.6%,
Cc1ccc(C)c(NC(=S)NNC(=O)c2csc(C)c2)c1,9.77%,

Compound,"largest response in the series, negative = inhibition",Potency
COc1cc(CNCc2ccc(OC)c3ccccc23)cc(OC)c1OC,-22.2%,
CCOc1cc2[nH]c(=S)n(CCCN3CCCC3=O)c(=O)c2cc1OCC,,56.2 µM (active)
CCN(CC(=O)NCCCN1CCOCC1)S(=O)(=O)c1cc(Cl)ccc1Cl,9.56%,
Cc1ccccc1Nc1nc(-c2cccnc2)cs1,-24.9%,
Cc1ncn(C23CC4CC(CC(O)(C4)C2)C3)n1,17.6%,
CS(=O)(=O)Nc1cccc(C2=NN(C(=O)c3cccc(F)c3)C(c3cccs3)C2)c1 (stereo not given),4.93%,
Cc1ccc(NC(=O)c2csc3c2CCCC3)cc1,-32.4%,
O=C(CCCC(=O)N1CCN(c2cccc(Cl)c2)CC1)c1ccccc1,-3.1%,
Cc1ccc(N/C=C/C(=O)c2ccccc2)cc1C,-6.7%,
CCOc1ccccc1NC(=S)NC(=O)CCc1ccccc1,-1.83%,
CCc1ccccc1N(CC(=O)NCC1CCCO1)C(=O)CCC(=O)Nc1nccs1 (stereo not given),11.3%,
S=c1nccc(-c2cc(Cl)sc2Cl)[nH]1,,79.4 µM (active)
CN(Cc1ccccc1)C(=O)CCc1ccccc1,20.4%,
Cc1ccc(C2NC(C(=O)O)CS2)cc1 (stereo not given),,70.8 µM (active)
Oc1ccc(/C=N/Nc2ccc(C(F)(F)F)cn2)cc1O,,28.2 µM (active)
c1ccc(-c2cc(-c3ccccc3)[nH]n2)cc1,4.07%,
CCc1ccc(Oc2coc3cc(O)ccc3c2=O)cc1,12.7%,
COc1ccc(C2/C(=C(/O)c3ccccc3)C(=O)C(=O)N2c2ncccn2)cc1OC (stereo not given),-2.32%,
CCOC(=O)CSc1nnc(-c2ccco2)n1C,-9.26%,
NS(=O)(=O)c1ccc(CCNC(=O)CNC(=O)Cc2ccccc2)cc1,-3.07%,
CCOC(=O)C1=C(C)N=C2c3ccccc3C(=O)C2C1c1ccc(Br)cc1 (stereo not given),10.1%,
O=C(NCC1CC1)C1(C(F)(F)F)C/C(=C\CCO)CCCO1 (stereo not given),1.74%,
C[n+]1ccccc1C1CCCC/C1=N\Nc1ccc([N+](=O)[O-])cc1[N+](=O)[O-] (stereo not given),-1.83%,
CCOC(=O)c1ccccc1NC(=O)CC1Nc2ccccc2NC1=O (stereo not given),5.03%,

Compound,"largest response in the series, negative = inhibition",Potency
COc1ccc(-c2cc(=O)oc3cc(OCC(=O)N[C@@H](Cc4c[nH]c5ccccc45)C(=O)O)ccc23)cc1,-17.5%,
Cc1nc2cc(C(F)(F)F)ccc2n1CCNc1nc(-c2cc(Cl)c(N)c(Cl)c2)cs1,9.07%,
COC(=O)C1=C(C(=O)OC)C(c2cc([N+](=O)[O-])ccc2O)c2sc(=O)[nH]c2S1 (stereo not given),,44.7 µM (active)
COc1ccc(/C(O)=C2/C(=O)C(=O)N(CCCN(C)C)C2c2ccccc2)cc1OC (stereo not given),6.96%,
O=C(CN1CCCCCC1)Nc1ccc(Br)cc1[N+](=O)[O-],-3.46%,
O=C(Nc1ccc(S(=O)(=O)NCC2CCCO2)cc1)c1ccc(F)cc1 (stereo not given),10.5%,
c1ccc(-c2ccccc2OCCN2CCCCC2)cc1,-19%,
COC1=C(N2CCOCC2)C(=O)c2ccccc2C1=O,-22.9%,
O=C(NCc1ccc(F)cc1)C1CCN(C(=O)Nc2ccc(F)cc2)CC1,9.57%,
S=c1[nH]nc(-c2cc(-c3ccccc3)n[nH]2)n1/N=C/c1c2ccccc2cc2ccccc12,,50.1 µM (active)
CC(O)c1nc2c(c(=O)n(C)c(=O)n2C)n1C (stereo not given),11.9%,
O=C(Nc1ccc(NC(=O)c2cccs2)cc1)c1ccc2ccccc2c1,-1.36%,
COc1ccc(C(=O)NC2CC(C)(C)NC(C)(C)C2)cc1OC,0.887%,
Cc1ccc(-c2nn(-c3ccccc3)cc2/C=C2\SC(=S)N(CCCCCC(=O)O)C2=O)o1,,39.8 µM (active)
CC1=C(C)CC2C(=O)N(c3cccc4ccccc34)C(=O)C2C1 (stereo not given),,39.8 µM (active)
Fc1cc(F)c2nc(Nc3nc4c(F)cccc4s3)sc2c1,-0.873%,
Cc1cc(C2=NNC(=Nc3ccc(S(=O)(=O)N4CCOCC4)cc3)SC2)c(C)n1CC1CCCO1 (stereo not given),,22.4 µM (active)
CC(C)(C)C(=O)NC1CC2CCCC(C1)N2C(=O)Nc1ccccc1F (stereo not given),15.8%,
CCn1c(SCC(=O)NC2CC2)nnc1-c1ccncc1,12.1%,
CC(C)C(N)C(=O)OCCOCn1cnc2c(=O)[nH]c(N)nc21 (stereo not given),-9.12%,
COc1ccc(C(=O)c2c(C)c(CCC#N)n3ccccc23)c(OC)c1,0.761%,
CCC(C)[C@H]1COCCS(=O)(=O)N1Cc1ccc(C)cc1 (stereo not given in full),13.1%,
CCCCN1C(=O)/C(=C2/Sc3ccc(Cl)cc3N2CC)SC1=S,3.35%,
